Source: PubChem BioAssay (EPA / NIEHS)
Results filed as inconclusive are left out. Activity calls are given as the source filed them. Rule for the calls: active = hit-call score of the fitted dose curve at least 0.9, where 1 is the maximum; inconclusive = response in the unintended direction; inactive = score below 0.9.

The compounds below were run against human RAR-related Orphan Receptor beta (RORb), RORB (gene 6096) (UniProt Q92753) (assay: ATG_RORb_TRANS: Attagene TRANS-FACTORIAL HepG2 Assay for human RAR-related Orphan Receptor beta (RORb) (AID 2283010)).
Sequence of human RAR-related Orphan Receptor beta (RORb), RORB (gene 6096) (Q92753 whole entry, looked up): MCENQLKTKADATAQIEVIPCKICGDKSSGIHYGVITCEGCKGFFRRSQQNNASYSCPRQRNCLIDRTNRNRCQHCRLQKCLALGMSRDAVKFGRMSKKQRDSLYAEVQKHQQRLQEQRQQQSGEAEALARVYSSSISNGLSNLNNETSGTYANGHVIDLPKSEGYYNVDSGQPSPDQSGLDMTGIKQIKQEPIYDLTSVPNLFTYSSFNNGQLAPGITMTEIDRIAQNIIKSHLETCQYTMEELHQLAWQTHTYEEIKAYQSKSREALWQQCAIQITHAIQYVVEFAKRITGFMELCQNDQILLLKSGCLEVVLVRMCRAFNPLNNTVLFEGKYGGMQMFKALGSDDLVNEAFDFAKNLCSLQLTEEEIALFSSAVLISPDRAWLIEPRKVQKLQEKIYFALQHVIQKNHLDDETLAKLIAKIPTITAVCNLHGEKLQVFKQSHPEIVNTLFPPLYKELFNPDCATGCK
Description: ATG_TRANS is a cell-based, multiplexed-readout assay that uses HepG2, a human liver cell line, with measurements taken at 24 hours after chemical dosing in a 24-well plate.ATG_RORb_TRANS is one of 30 assay component(s) measured or calculated from the ATG_TRANS assay. It is designed to make measurements of mRNA induction, a form of inducible reporter, as detected with fluorescence intensity signals by Reverse transcription polymerase chain reaction (RT-PCR) and Capillary electrophoresis technology.Data from the assay component ATG_RORb_TRANS was analyzed into 1 assay endpoint. This assay endpoint, ATG_RORb_TRANS, was analyzed in the positive analysis fitting direction relative to DMSO as the negative control and baseline of activity. Using a type of inducible reporter, measures of mRNA for gain-of-signal activity can be used to understand the reporter gene at the transcription factor-level as they relate to the gene RORB. Furthermore, this assay endpoint can be referred to as a primary readout, because this assay has produced multiple assay endpoints where this one serves a reporter gene function. To generalize the intended target to other relatable targets, this assay endpoint is annotated to the nuclear receptor intended target family, where the subfamily is orphan.
Human liver HepG2 cells are transiently transfected with multiple reporter transcription units (MRTUs) in 6-well plates using FuGene 6 reagent (Roche; 3 ml FuGene/1 mg DNA). The MRTU constructs are regulated by a cis-regulating element (promoter). […] A major difference between the CIS and TRANS system is that in CIS activities of endogenous TFs are measured, whereas the TRANS assay evaluates changes in activities of exogenous, chimeric NR-Gal4 proteins. […] At the end of 24 hour incubation, total RNA was isolated using TriZol reagent (Invitrogen). The isolated RNA is then reverse-transcribed using oligo(dT) primer and Mo-MLV reverse transcriptase (Invitrogen) with DNAse I (Ambion) treatment for 30 min. The one-tenth of the produced cDNA was amplified by PCR using Taq DNA polymerase (Invitrogen) and two reporter sequence-specific primers. The PCR products were fluorescently labeled by primer extension with 6-arboxyfluorescein (6-FAM) 5'-labeled reporter sequence-specific primer (2 min at 95 C, 20 s at 68 C and 10 min at 72 C) and these products were digested with 5U of HpaI (New England Biolabs) for 2h at 37 C. The fragments were purified using Qiaquick PCR columns (Qiagen), analyzed on an ABI 3130xL genetic analyzer (Applied Biosystems) with peak positions identified by using a set of X-rhodamine (ROX)-labeled MapMarker1000 molecular weight standards (BioVentures). The raw capillary electrophoresis data was processed using Attagraph software (Attagene).

outcome, inactive:
CCCCC(CC)COC(=O)c1ccc(O)cc1 (stereo not given)
CCCCCCCCCCCCCCCC(=O)OC/C=C(C)/C=C/C=C(C)/C=C/C1=C(C)CCCC1(C)C
OCC(O)c1ccccc1 (stereo not given)
CC(C)CC(C)CC(O)CC(C)C (stereo not given)
CN1CCOCC1
O=C(O)COCC(=O)O
COc1ccccc1[N+](=O)[O-]
O=C1OC[C@H](Cc2cccc(O)c2)[C@H]1Cc1cccc(O)c1
CC(C)(N=C=O)c1cccc(C(C)(C)N=C=O)c1
O=c1[nH]c(=O)c2cn[nH]c2[nH]1
CC1=NN(c2ccc(S(=O)(=O)O)cc2)C(=O)C1
CCC1CCCCC1
O=P(O)(O)O
IC(I)I
CCCCOCC
CCCCCCCCCCCCS(=O)(=O)Cl
CCCCC(CC)C(=O)OC(C)C (stereo not given)
CCCCCCC(C)(C)S
C1=CC2C3C=CC(C3)C2C1 (stereo not given)
Oc1c(Cl)cc(Cl)c(Cl)c1Cc1c(O)c(Cl)cc(Cl)c1Cl
Cc1cc(C)nc(NS(=O)(=O)c2ccc(N)cc2)n1
CC1=C(Br)C(=O)C(Br)=C/C1=C(/c1ccccc1S(=O)(=O)O)c1cc(Br)c(O)c(Br)c1C
COc1ccccc1N=Nc1c(S(=O)(=O)O)cc2cc(S(=O)(=O)O)cc(NC(C)=O)c2c1O
O=C(O)c1cc(C(=O)O)cc([N+](=O)[O-])c1
C#CC(C)N(C)C(=O)Nc1ccc(Cl)cc1 (stereo not given)
CCOC(=O)CN
CCOCCOCCOCC
c1ccc2cc(Nc3ccc(Nc4ccc5ccccc5c4)cc3)ccc2c1
CN(C)CCOC(C)(c1ccccc1)c1ccccn1 (stereo not given)
Brc1ccc(Br)c(Br)c1
Nc1ccc(NCCO)c([N+](=O)[O-])c1
C=CCN(CC=C)CC=C
Cc1c(C2(c3cc(Br)c(O)c(Br)c3C)OS(=O)(=O)c3ccccc32)cc(Br)c(O)c1Br
Cc1ccc(-c2ccccc2)cc1
ON=C1CCCCC1
NCc1ccco1
O=CN1CCOCC1
OC[C@H]1O[C@@H]2O[C@H]3[C@H](O)[C@@H](O)[C@@H](O[C@H]4[C@H](O)[C@@H](O)[C@@H](O[C@H]5[C@H](O)[C@@H](O)[C@@H](O[C@H]6[C@H](O)[C@@H](O)[C@@H](O[C@H]7[C@H](O)[C@@H](O)[C@@H](O[C@H]8[C@H](O)[C@@H](O)[C@@H](O[C@H]9[C@H](O)[C@@H](O)[C@@H](O[C@H]1[C@H](O)[C@H]2O)O[C@@H]9CO)O[C@@H]8CO)O[C@@H]7CO)O[C@@H]6CO)O[C@@H]5CO)O[C@@H]4CO)O[C@@H]3CO
CC(=O)C(C)O (stereo not given)
O=c1c(O)c(-c2ccc(O)cc2)oc2cc(O)cc(O)c12
